From PubChem BioAssay
Methyltransferases: Primary Screen for Target Class Profiling of Small Molecule Inhibitors of Methyltransferases; purified enzyme, MTase-Glo SAH luminescence; stronger effect = lower value; calls only at 40 µM; 3.9% of 25,000 active; call rule not given here
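Each enzyme was reacted with SAM and its substrate, with compounds tested once at 40 uM; SAH formed was read by MTase-Glo luminescence.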
An asterisk follows results filed as active; i = inactive; + = active, no number. The full list was thinned out, with hits kept by preference. % is scaled to controls: 0 for no effect and ±100 for the full control effect.

SMILES	Methyltransferases
CCCCN1[C@@H]2CC[C@H]1CC(OC(c1ccc(F)cc1)c1ccc(F)cc1)C2 (stereo not given in full)	+
Cc1cccc(C2c3cccn3-c3ccccc3CN2C(=O)NCc2ccco2)c1 (stereo not given)	i
C=CCN1CCC2(C)c3cc(O)ccc3C[C@H]1[C@H]2C	+
CC1c2cccn2-c2ccccc2CN1C(=O)Nc1ccc(F)c(Cl)c1 (stereo not given)	i
Cc1cccc(C2c3cccn3-c3ccccc3CN2C(=O)Nc2ccc3c(c2)OCCO3)c1 (stereo not given)	i
O=C(Nc1ccccc1F)N1Cc2ccccc2-n2cccc2C1c1ccc(Cl)cc1 (stereo not given)	i
Cc1cccc(C2c3cccn3-c3ccccc3CN2C(=O)Nc2cc(C)ccc2C)c1 (stereo not given)	i
N[C@@H](Cn1oc(=O)[nH]c1=O)C(=O)O	i
Cc1ccc(Cl)cc1NC(=O)N1Cc2ccccc2-n2cccc2C1c1ccc(N(C)C)cc1 (stereo not given)	i
CC(=O)NCCc1c[nH]c2ccccc12	i
Cc1ccc(C2c3cccn3-c3ccccc3CN2C(=O)Nc2cccc(Br)c2)cc1 (stereo not given)	i
CC(N)c1cccc(Cl)c1Cl (stereo not given)	+
COc1ccc(OC)c(NC(=O)N2Cc3ccccc3-n3cccc3C2c2ccccc2C)c1 (stereo not given)	i
CC(C)c1ccc(C2c3cccn3-c3ccccc3CN2C(=O)Nc2ccc(F)cc2F)cc1 (stereo not given)	i
CSc1ccc(C2c3cccn3-c3ccccc3CN2C(=O)Nc2ccccc2)cc1 (stereo not given)	i
COc1ccc(NC(=O)N2Cc3ccccc3-n3cccc3C2c2cccc(C)c2)cc1 (stereo not given)	i
CN1CCc2cc(O)cc3c2[C@H]1Cc1ccc(O)c(O)c1-3	+
O=C(NCCc1ccccc1)N1Cc2ccccc2-n2cccc2C1c1cccs1 (stereo not given)	i
O=C(Nc1cccc2c1CCCC2)N1Cc2ccccc2-n2cccc2C1c1cccs1 (stereo not given)	i
COc1ccc(CNC(=O)/C=C/c2ccc3[nH]cc(CCN(C)C)c3c2)cc1	+
CCOc1ccc(C2c3cccn3-c3ccccc3CN2C(=O)Nc2ccccc2C(=O)OC)cc1 (stereo not given)	i
O=C1Nc2ccc3ncsc3c2/C1=C/c1cnc[nH]1	+
C[C@H]1CCCC(=O)CCC/C=C/c2cc(O)cc(O)c2C(=O)O1	+
Cc1ccccc1C1c2cccn2-c2ccccc2CN1C(=O)Nc1ccccc1F (stereo not given)	i
COCCCNC(=O)N1Cc2ccccc2-n2cccc2C1c1cc(F)cc(F)c1 (stereo not given)	i
SMILES	Methyltransferases
O=c1ccc2[nH]cc(C3=CCNCC3)c2[nH]1	+
CCOCCCNC(=O)N1Cc2ccccc2-n2cccc2C1c1ccccc1C (stereo not given)	i
CCOc1ccc(C2c3cccn3-c3ccccc3CN2C(=O)Nc2ccc(Cl)cc2)cc1 (stereo not given)	i
CN(C)c1ccc(C2c3cccn3-c3ccccc3CN2C(=O)Nc2ccc3c(c2)OCCO3)cc1 (stereo not given)	i
CCc1ccccc1NC(=O)N1Cc2ccccc2-n2cccc2C1c1ccc(OC)cc1 (stereo not given)	i
CCC1c2cccn2-c2ccccc2CN1C(=O)Nc1cccc(C(F)(F)F)c1 (stereo not given)	i
COc1ccc(NC(=O)N2Cc3ccccc3-n3cccc3C2c2ccc(F)cc2)cc1OC (stereo not given)	i
CCOc1ccc(C2c3cccn3-c3ccccc3CN2C(=O)Nc2cccc(Cl)c2C)cc1 (stereo not given)	i
CCCN1CCc2cc(O)cc3c2[C@H]1Cc1ccc(O)c(O)c1-3	+
CCOc1ccccc1NC(=O)N1Cc2ccccc2-n2cccc2C1c1cccc(C)c1 (stereo not given)	i
COc1ccccc1NC(=O)N1Cc2ccccc2-n2cccc2C1c1ccccc1 (stereo not given)	i
COc1ccc(NC(=O)N2Cc3ccccc3-n3cccc3C2C)cc1 (stereo not given)	i
CCOc1ccccc1NC(=O)N1Cc2ccccc2-n2cccc2C1CC (stereo not given)	i
CCOc1ccccc1NC(=O)N1Cc2ccccc2-n2cccc2C1c1ccccc1Cl (stereo not given)	i
Cc1cc(C)cc(NC(=O)N2Cc3ccccc3-n3cccc3C2c2cccc(Cl)c2)c1 (stereo not given)	i
Cc1ccccc1C1c2cccn2-c2ccccc2CN1C(=O)Nc1ccccc1Br (stereo not given)	i
CCc1ccc(NC(=O)N2Cc3ccccc3-n3cccc3C2c2ccc(SC)cc2)cc1 (stereo not given)	i
CCOc1ccc(NC(=O)N2Cc3ccccc3-n3cccc3C2c2cccs2)cc1 (stereo not given)	i
Cc1ccc(NC(=O)N2Cc3ccccc3-n3cccc3C2c2ccc(N(C)C)cc2)c(C)c1 (stereo not given)	i
Cc1ccc(NC(=O)N2Cc3ccccc3-n3cccc3C2C)c(Cl)c1 (stereo not given)	i
CCOc1ccc(C2c3cccn3-c3ccccc3CN2C(=O)Nc2ccc(C)c(C)c2)cc1 (stereo not given)	i
COc1cc(O)c2c(c1)CCC[C@@H](O)[C@H](O)C(=O)/C=C\C[C@H](C)OC2=O	i
COc1ccc(NC(=O)N2Cc3ccccc3-n3cccc3C2C(C)C)cc1OC (stereo not given)	i
Cc1ccccc1C1c2cccn2-c2ccccc2CN1C(=O)Nc1cccc(C)c1C (stereo not given)	i
Cc1cccc(C2c3cccn3-c3ccccc3CN2C(=O)Nc2cccc(Cl)c2)c1 (stereo not given)	i
SMILES	Methyltransferases
CN(C)c1ccc(C2c3cccn3-c3ccccc3CN2C(=O)Nc2ccc(F)c(Cl)c2)cc1 (stereo not given)	i
CN(C)c1cc2c(cc1Sc1nc3c(N)nccc3n1CCNCC(C)(C)C)OCO2	+
COc1ccc(NC(=O)N2Cc3ccccc3-n3cccc3C2c2ccc(C)cc2)cc1 (stereo not given)	i
COc1cc(C(=O)O[C@H]2[C@@H]3C=CO[C@@H](O[C@@H]4O[C@H](CO)[C@@H](O)[C@H](O)[C@H]4O)[C@@H]3[C@@]3(CO)O[C@@H]23)ccc1O	+
C[C@]12CC[C@H](O)C[C@@H]1CC[C@@H]1[C@@H]2CC[C@]2(C)[C@@H](C3=CC(=O)OC3)CC[C@]12O	i
COCCCNC(=O)N1Cc2ccccc2-n2cccc2C1c1ccc(OC)cc1 (stereo not given)	i
CCOc1ccccc1NC(=O)N1Cc2c(C)cc(C)nc2-n2cccc2C1c1ccc(F)cc1 (stereo not given)	i
CCc1ccc(NC(=O)N2Cc3ccccc3-n3cccc3C2c2ccc(OC)cc2)cc1 (stereo not given)	i
COc1ccc(C2c3cccn3-c3ccccc3CN2C(=O)Nc2cccc(OC)c2)cc1 (stereo not given)	i
O=C(NC1CCCC1)N1Cc2ccccc2-n2cccc2C1c1cc(F)cc(F)c1 (stereo not given)	i
N#Cc1ccc(N2CCN(C(=O)COc3ccc4[nH]cc(CCN)c4c3)CC2)cc1	+
COc1ccc(NC(=O)N2Cc3ccccc3-n3cccc3C2c2cccc(C)c2)cc1OC (stereo not given)	i
NCCc1c[nH]c2ccccc12	+
CN1CCC[C@@H]1Cc1c[nH]c2ccc(Nc3ncccc3[N+](=O)[O-])cc12	+
CCC1c2cccn2-c2ccccc2CN1C(=O)Nc1ccccc1 (stereo not given)	i
CCCNC(=O)N1Cc2ccccc2-n2cccc2C1c1ccc(F)cc1 (stereo not given)	i
